In PubChem BioAssay (Tox21):
Inconclusive results are not listed. The source made the active and inactive calls. Unless noted, calls come from the whole dose curve; as a rule, active = well fitted curve in the direction sought with a large enough effect in the repeat runs; inconclusive = weak or mixed curves; inactive = no such curve, though single readings can be large; an effect the other way counts as inactive or inconclusive.

Tests used:
[1] = qHTS assay to identify small molecule agonists of the peroxisome proliferator-activated receptor delta (PPARd) signaling pathway - cell viability counter screen (AID 743211); note: % is set by controls: 0 for no effect and ±100 for the full control effect; nearly all actives have a fitted effect of over 55% in size
Summary of the method: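 Luminescent ATP viability assay (CellTiter-Glo, 30 min RT) in UAS-bla HEK293H cells carrying the PPAR delta reporter construct, 3000 cells/well, after a 17 h compound treatment at 37 C.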

[2] = molecular target: Peroxisome proliferator-activated receptor delta (Homo sapiens) (UniProt Q03181); test: qHTS assay to identify small molecule agonists of the peroxisome proliferator-activated receptor delta (PPARd) signaling pathway (AID 743212; calls by dose curve; note: % is set by controls: 0 for no effect and ±100 for the full control effect)
Summary of the method: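 HEK293H UAS-bla reporter cells, human PPARd system; compounds delivered in DMSO after 5 h plating, then at 37 C. Beta-lactamase FRET read, 2 h RT substrate step.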

[3] = qHTS assay to identify small molecule antagonists of the peroxisome proliferator-activated receptor delta (PPARd) signaling pathway - cell viability counter screen (AID 743213); note: % is set by controls: 0 for no effect and ±100 for the full control effect; nearly all actives have a fitted effect of over 50% in size
Summary of the method: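 Luminescence from CellTiter-Glo, added after the bla read and incubated 30 min at room temperature, gives viability of HEK293H PPARd-bla cells exposed to compounds for 17 h at 37 C with 300 nM L165041.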

[4] = molecular target: Peroxisome proliferator-activated receptor delta (Homo sapiens) (UniProt Q03181); test: qHTS assay to identify small molecule antagonists of the peroxisome proliferator-activated receptor delta (PPARd) signaling pathway (AID 743215; active = well fitted inhibition curve with a large enough effect in the signal ratio in the repeat runs, not every such curve was filed as active; the % refers to the signal ratio;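 note: cells stimulated with agonist L165041 at 300 nM final during compound exposure; series mostly up to about 62 µM; % is set by controls: 0 for no effect and ±100 for the full control effect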)
Summary of the method: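 With L165041 present at 300 nM final, compounds were incubated 17 h at 37 C on PPARd UAS-bla HEK293H cells. A FRET-based beta-lactamase substrate was then applied for 2 h at room temperature and fluorescence intensity recorded.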

[5] = molecular target: Bile acid receptor (Homo sapiens) (UniProt Q96RI1); test: qHTS assay to identify small molecule antagonists of the farnesoid-X-receptor (FXR) signaling pathway (AID 743217; active = well fitted inhibition curve with a large enough effect in the signal ratio in the repeat runs, not every such curve was filed as active; the % refers to the signal ratio; note: % is set by controls: 0 for no effect and ±100 for the full control effect)
Summary of the method: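 In this cell-based antagonist screen, inhibition of CDCA-driven (50 uM final) UAS-beta-lactamase expression in HEK 293T cells was measured by FRET fluorescence following 16 h compound exposure at 37 °C.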

[6] = qHTS assay to identify small molecule agonists of the farnesoid-X-receptor (FXR) signaling pathway - cell viability counter screen (AID 743218); note: % is set by controls: 0 for no effect and ±100 for the full control effect; nearly all actives have a fitted effect of over 45% in size
Summary of the method: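 After 16 h at 37 C with test compounds, FXR-bla HEK 293T cells were given LiveBLAzer B/G substrate for 2 h at RT and then CellTiter-Glo; luminescence was taken after 30 min.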

[7] = molecular target: Bile acid receptor (Homo sapiens) (UniProt Q96RI1); test: qHTS assay to identify small molecule agonists of the farnesoid-X-receptor (FXR) signaling pathway (AID 743220; active = well fitted activation curve with a large enough effect in the signal ratio in the repeat runs, not every such curve was filed as active; the % refers to the signal ratio; note: % is set by controls: 0 for no effect and ±100 for the full control effect)
Summary of the method: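 Beta-lactamase reporter under UAS control in GeneBLAzer FXR HEK 293T cells (5000/well) measured with LiveBLAzer FRET substrate after 2 h at room temperature. Compound exposure lasted 16 h at 37C.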

[8] = qHTS assay to identify small molecule antagonists of the farnesoid-X-receptor (FXR) signaling pathway - cell viability counter screen (AID 743221; active = well fitted cell-killing curve with a large enough effect in the repeat runs, not every such curve was filed as active; note: % is set by controls: 0 for no effect and ±100 for the full control effect; nearly all actives have a fitted effect of over 50% in size)
Summary of the method: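 In GeneBLAzer FXR-UAS-bla HEK 293T cells stimulated with 50 uM chenodeoxycholic acid (final), compounds acted for 16 h at 37 C. Viability was assessed afterwards by CellTiter-Glo luminescence.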

[9] = molecular target: Vitamin D3 receptor (Homo sapiens) (UniProt P11473); test: qHTS assay to identify small molecule agonists of the vitamin D receptor (VDR) signaling pathway (AID 743222; calls by dose curve; note: % is set by controls: 0 for no effect and ±100 for the full control effect)
Summary of the method: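 VDR-bla cells were seeded, left 4 h, treated with compounds in DMSO for 16 h, incubated 2 h at RT with B/G FRET substrate, and read for fluorescence.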

[10] = molecular target: Vitamin D3 receptor (Homo sapiens) (UniProt P11473); test: qHTS assay to identify small molecule antagonists of the vitamin D receptor (VDR) signaling pathway (AID 743223; active = well fitted inhibition curve with a large enough effect in the signal ratio in the repeat runs, not every such curve was filed as active; the % refers to the signal ratio; note: % is set by controls: 0 for no effect and ±100 for the full control effect)
Summary of the method: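 Agonist 1alpha,25-dihydroxyvitamin D3 (3 nM in well) was added with each compound to VDR-bla cells preincubated 4 h. Cells stood 16 h at 37C, then FRET substrate 2 h at room temperature; fluorescence intensity recorded.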

[11] = qHTS assay to identify small molecule antagonists of the vitamin D receptor (VDR) signaling pathway - cell viability counter screen (AID 743225); note: % is set by controls: 0 for no effect and ±100 for the full control effect; nearly all actives have a fitted effect of over 50% in size
Summary of the method: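 Luminescent cell viability (CellTiter-Glo) in VDR-bla HEK 293T cells after 16 h compound exposure at 37C in the presence of 3 nM final 1-alpha,25-dihydroxy vitamin D3.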

[12] = qHTS assay to identify small molecule agonists of the NFkB signaling pathway (AID 1159509; active = well fitted curve in the direction sought with a large enough effect in the signal ratio in the repeat runs, not every such curve was filed as active; the % refers to the signal ratio)
Summary of the method: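 NFkB-bla ME-180 cells with a beta-lactamase reporter under an NF-kB response element were plated overnight, treated with compounds in DMSO for 5 hr at 37 C, then loaded with FRET substrate for 1.5 hr at room temperature.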

[13] = qHTS assay to identify small molecule agonists of the NFkB signaling pathway - cell viability counter screen (AID 1159515; calls by dose curve; note: series mostly up to about 61 µM; % is set by controls: 0 for no effect and ±100 for the full control effect; nearly all actives have a fitted effect of over 55% in size)
Summary of the method: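 5 hr compound treatment of NFkB-bla ME-180 cells (2,000/well, seeded overnight beforehand), followed by reporter substrate for 1.5 hr. CellTiter-Glo added afterward; luminescence after 30 min RT.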

[14] = qHTS assay to identify small molecule agonists of the endoplasmic reticulum stress response signaling pathway (AID 1159516; active = well fitted activation curve with a large enough effect in the signal ratio in the repeat runs, not every such curve was filed as active; the % refers to the signal ratio; note: % is set by controls: 0 for no effect and ±100 for the full control effect)
Summary of the method: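 Reporter HeLa cells (ESRE-beta-lactamase) underwent 5 hr compound incubation at 37 C and 5% CO2 in quantitative HTS format. Detection followed 2 hr of FRET substrate loading at room temperature.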

[15] = molecular target: Nuclear receptor ROR-gamma (Homo sapiens) (UniProt P51449); test: qHTS assay to identify small molecule antagonists of the retinoid-related orphan receptor gamma (ROR-gamma) signaling pathway (AID 1159521;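 note: CHO cells with doxycycline inducible ROR-gamma driving an RORE luciferase reporter; top concentration of the series differs between compounds; % is set by controls: 0 for no effect and ±100 for the full control effect; nearly all actives have a fitted effect of over 50% in size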)
Summary of the method: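 CHO cells expressing RORγ under a TET-on promoter, luciferase under RORE control. Dox 1 uM final, 16 h; compounds added 2 h prior. Luminescence decrease measured.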

[16] = qHTS assay to identify small molecule agonists of the AP-1 signaling pathway - cell viability counter screen (AID 1159525; calls by dose curve; note: nearly all actives have a fitted effect of over 55% in size)
Summary of the method: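 Luminescent ATP readout (Cell Titer Glo, 30 min RT), normalised to DMSO and tetra n-octyl ammonium bromide controls. Cells were ME-180 AP-1-bla in 0.5% dialyzed FBS Opti-MEM, with a 5 h, 37 °C compound exposure.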

[17] = qHTS assay to identify small molecule agonists of the AP-1 signaling pathway (AID 1159526; calls by dose curve; note: % is set by controls: 0 for no effect and ±100 for the full control effect)
[18] = qHTS assay to identify small molecule agonists of the vitamin D receptor (VDR) signaling pathway - cell viability counter screen (AID 743224)
Summary of the method: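 Here cell health was gauged by luminescent ATP detection (CellTiter-Glo, 30 min RT) in VDR-bla cells that had been incubated with test compounds for 16 h at 37C and 5% CO2.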

[19] = qHTS assay to identify small molecule antagonists of the retinoid-related orphan receptor gamma (ROR-gamma) signaling pathway - cell viability counter screen (AID 1159520)
Summary of the method: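 Cytotoxicity was read from cellular ATP (CellTiter-Glo luminescence) after 16 hr at 37 C with 1 uM doxycycline induction. The inducer was added 2 hr after compound transfer to Tet-on ROR gamma CHO cells.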

[20] = qHTS assay to identify small molecule agonists of the endoplasmic reticulum stress response signaling pathway - cell viability counter screen (AID 1159517; calls by dose curve)
Summary of the method: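 Cells, HeLa ESRE-bla; density, 1,500/well; dosing, 5 hr at 37 C, 5% CO2; readout, CellTiter-Glo luminescence after 30 min RT.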

Sequence of Bile acid receptor (Homo sapiens) (Q96RI1 whole entry, looked up): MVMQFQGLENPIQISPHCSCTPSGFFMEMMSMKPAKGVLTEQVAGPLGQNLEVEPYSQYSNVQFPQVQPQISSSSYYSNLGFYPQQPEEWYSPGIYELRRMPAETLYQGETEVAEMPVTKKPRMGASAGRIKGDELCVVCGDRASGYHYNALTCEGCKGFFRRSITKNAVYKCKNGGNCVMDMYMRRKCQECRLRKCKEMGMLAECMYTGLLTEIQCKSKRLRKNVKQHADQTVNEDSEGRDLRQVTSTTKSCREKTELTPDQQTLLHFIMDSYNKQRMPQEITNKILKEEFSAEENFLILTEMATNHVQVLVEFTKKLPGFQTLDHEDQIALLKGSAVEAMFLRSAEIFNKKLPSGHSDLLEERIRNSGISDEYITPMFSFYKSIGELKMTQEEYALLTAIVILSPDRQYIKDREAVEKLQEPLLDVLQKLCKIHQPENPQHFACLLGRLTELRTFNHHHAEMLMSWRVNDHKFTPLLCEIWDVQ
Sequence of Peroxisome proliferator-activated receptor delta (Homo sapiens) (Q03181 whole entry, looked up): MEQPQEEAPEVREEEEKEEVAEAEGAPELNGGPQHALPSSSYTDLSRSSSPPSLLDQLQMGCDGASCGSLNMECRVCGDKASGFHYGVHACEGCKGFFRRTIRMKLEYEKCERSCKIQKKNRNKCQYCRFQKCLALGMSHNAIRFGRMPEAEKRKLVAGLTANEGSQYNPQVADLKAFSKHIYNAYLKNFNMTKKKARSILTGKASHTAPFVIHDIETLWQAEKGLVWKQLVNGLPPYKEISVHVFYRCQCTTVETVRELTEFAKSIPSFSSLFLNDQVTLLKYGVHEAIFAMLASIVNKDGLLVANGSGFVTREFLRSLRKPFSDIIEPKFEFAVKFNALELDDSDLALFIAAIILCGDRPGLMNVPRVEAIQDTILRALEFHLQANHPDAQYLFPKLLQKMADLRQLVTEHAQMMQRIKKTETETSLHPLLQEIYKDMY
Sequence of Vitamin D3 receptor (Homo sapiens) (P11473 whole entry, looked up): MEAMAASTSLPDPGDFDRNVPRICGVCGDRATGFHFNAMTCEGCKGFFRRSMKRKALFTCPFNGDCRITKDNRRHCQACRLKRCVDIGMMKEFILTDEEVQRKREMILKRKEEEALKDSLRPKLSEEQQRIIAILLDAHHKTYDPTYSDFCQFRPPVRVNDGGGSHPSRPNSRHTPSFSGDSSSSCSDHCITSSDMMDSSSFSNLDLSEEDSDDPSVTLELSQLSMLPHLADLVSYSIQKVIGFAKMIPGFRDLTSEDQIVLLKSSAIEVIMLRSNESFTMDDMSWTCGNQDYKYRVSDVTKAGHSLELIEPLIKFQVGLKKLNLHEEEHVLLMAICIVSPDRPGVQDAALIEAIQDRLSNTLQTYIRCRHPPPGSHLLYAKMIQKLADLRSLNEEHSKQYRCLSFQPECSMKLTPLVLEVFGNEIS

NC(=O)c1c(Cl)cccc1Cl
inactive: Potency [1] | outcome [2] | Potency [3] | outcome [4] | outcome [5] | outcome [6] | outcome [7] | Potency [8] | outcome [9] | outcome [10] | outcome [11] | outcome [12] | outcome [13] | outcome [14] | Potency [15] | outcome [16] | Potency [17]

C=CC(=O)N1CCOCC1
inactive: Potency [1] | outcome [2] | Potency [3] | outcome [4] | outcome [5] | outcome [6] | outcome [7] | Potency [8] | outcome [9] | outcome [18] | outcome [11] | outcome [12] | outcome [13] | outcome [14] | Potency [15] | outcome [16] | Potency [17]

CCC(C)OC(=O)N1CCCCC1CCO (configuration not stated)
inactive: Potency [1] | outcome [2] | Potency [3] | outcome [5] | outcome [7] | Potency [8] | outcome [9] | outcome [10] | outcome [18] | outcome [12] | outcome [13] | outcome [14] | Potency [19] | Potency [15] | outcome [16] | Potency [17]

COc1nc(C)nc(N)n1
inactive: Potency [1] | outcome [2] | Potency [3] | outcome [4] | outcome [6] | Potency [8] | outcome [9] | outcome [10] | outcome [18] | outcome [11] | outcome [12] | outcome [13] | outcome [14] | Potency [19] | Potency [15] | outcome [16] | Potency [17]

CCCc1ccccc1O
inactive: Potency [1] | Potency [3] | outcome [6] | Potency [8] | outcome [9] | outcome [10] | outcome [18] | outcome [12] | outcome [13] | outcome [14] | Potency [19] | Potency [15] | outcome [16] | Potency [17]

CCC(=O)Nc1cccc(N)c1
inactive: Potency [1] | outcome [2] | Potency [3] | Potency [8] | outcome [9] | outcome [10] | outcome [18] | outcome [11] | outcome [12] | outcome [13] | outcome [14] | Potency [19] | Potency [15] | Potency [17]

Cn1ccc2cc3c(cc21)CCN3C(=O)Nc1cccnc1
inactive: outcome [2] | Potency [3] | outcome [5] | outcome [6] | outcome [7] | outcome [10] | outcome [11] | outcome [12] | outcome [13] | outcome [14] | activity, negative = cytotoxicity [19] -0.672% [at 19 µM] | activity change, negative = inhibition [15] 207% [at 19 µM] | activation [17] -5.75% [at 15.8 µM]

CC(C=O)Cc1ccc(C(C)C)cc1 (configuration not stated)
inactive: Potency [1] | outcome [2] | Potency [3] | Potency [8] | outcome [9] | outcome [10] | outcome [18] | outcome [11] | outcome [12] | outcome [13] | outcome [14] | Potency [19] | Potency [15] | outcome [16] | Potency [17]

C=CCOc1nc(OCC=C)nc(OCC=C)n1
inactive: Potency [1] | outcome [2] | outcome [4] | outcome [6] | Potency [8] | outcome [9] | outcome [12] | outcome [13] | outcome [14] | Potency [15] | outcome [16] | Potency [17]

NS(=O)(=O)c1cc2c(cc1C(F)(F)F)NC(Cc1ccccc1)NS2(=O)=O (configuration not stated)
inactive: Potency [1] | outcome [2] | Potency [3] | Potency [8] | outcome [9] | outcome [10] | outcome [11] | outcome [12] | outcome [13] | outcome [14] | Potency [15] | Potency [17]

COC(=O)C1=C(C)NC(C)=C(C(=O)OCC(C)=O)C1c1ccccc1[N+](=O)[O-] (configuration not stated)
inactive: Potency [1] | outcome [2] | Potency [3] | outcome [4] | outcome [5] | outcome [6] | outcome [7] | Potency [8] | outcome [9] | outcome [10] | outcome [18] | outcome [11] | outcome [12] | outcome [13] | outcome [14] | Potency [19] | Potency [15] | Potency [17]

CC(C)(C)C(=O)/C=C/c1ccc(Cl)cc1
inactive: Potency [3] | outcome [5] | outcome [7] | Potency [8] | outcome [9] | outcome [11] | outcome [12] | outcome [13] | outcome [14] | Potency [19] | Potency [15] | Potency [17]

C=CC(=O)OCCCCCC
inactive: Potency [1] | outcome [2] | Potency [3] | outcome [6] | Potency [8] | outcome [18] | outcome [11] | outcome [13] | outcome [14] | outcome [20] | outcome [16] | Potency [17]

CC(=O)OC(C)(C)C
inactive: outcome [2] | Potency [3] | outcome [6] | Potency [8] | outcome [18] | outcome [11] | outcome [12] | outcome [13] | outcome [14] | Potency [19] | Potency [15] | outcome [16] | Potency [17]

c1ccc2cnncc2c1
inactive: Potency [1] | outcome [2] | Potency [3] | outcome [4] | outcome [6] | Potency [8] | outcome [9] | outcome [18] | outcome [12] | outcome [13] | outcome [14] | Potency [19] | Potency [15] | outcome [16] | Potency [17]

CCCCCCCCC=O
inactive: outcome [2] | Potency [3] | Potency [8] | outcome [18] | outcome [11] | outcome [13] | outcome [14] | outcome [20] | Potency [19] | Potency [15] | outcome [16] | Potency [17]

Fc1ccccc1-c1ccccc1
inactive: Potency [1] | outcome [2] | Potency [3] | outcome [4] | outcome [6] | Potency [8] | outcome [9] | outcome [10] | outcome [18] | outcome [11] | outcome [12] | outcome [13] | outcome [14] | Potency [19] | Potency [15] | outcome [16] | Potency [17]

CCCCCCCCCCC1CO1 (configuration not stated)
inactive: Potency [1] | outcome [2] | Potency [3] | outcome [4] | outcome [6] | Potency [8] | outcome [10] | outcome [18] | outcome [11] | outcome [12] | outcome [13] | outcome [14] | Potency [19] | Potency [15] | outcome [16] | Potency [17]
